The target of experiment [1] is Progesterone receptor (Homo sapiens) (UniProt P06401). In words: qHTS assay to identify small molecule antagonists of the progesterone receptor (PR) signaling pathway (AID 1346795; active = well fitted inhibition curve with a large enough effect in the signal ratio in the repeat runs, not every such curve was filed as active; the % refers to the signal ratio; also: potency is read from the fitted curve at half-maximal effect). The essentials:
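Screening used a GripTite HEK293T line with PR-responsive UAS-beta-lactamase. Cells were challenged with compound in the presence of 1 nM R5020 final for 16 hr at 37C; B/G FRET substrate, 2 hr room temperature, fluorescence.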
For orientation: In qHTS, concentration-response curves come from the screen itself.

The nature of experiment [2]: qHTS assay to identify small molecule antagonists of the progesterone receptor (PR) signaling pathway - cell viability counter screen (AID 1346798). Also: nearly all actives have a fitted effect of over 50% in size. Also: potency is read from the fitted curve at half-maximal effect. The method, boiled down:
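Measures cytotoxicity in parallel with the PR antagonist reporter read: HEK293T PR-UAS-bla cells get compound and R5020 for 16 hr, and remaining viable cells are quantified by CellTiter-Glo luminescence.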

Experiment [3] is described as follows: qHTS assay to identify small molecule agonists of the progesterone receptor (PR) signaling pathway - cell viability counter screen (AID 1346799; calls by dose curve; also: nearly all actives have a fitted effect of over 45% in size; also: potency is read from the fitted curve at half-maximal effect). The essentials:
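Using the same plates as the PR reporter screen, HEK293T PR-UAS-bla cells received compounds for 16 hr at 37C and were then lysed with CellTiter-Glo; luminescence was read 30 min later at room temperature.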

Experiment [4] in a line: qHTS assay to identify small molecule agonists of the TGF-beta/Smad signaling pathway - cell viability counter screen (AID 1346829). Also: nearly all actives have a fitted effect of over 45% in size. Also: potency is read from the fitted curve at half-maximal effect. The method, boiled down: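 In parallel with the Smad reporter read, viability of HEK 293T cells stably carrying SBE-bla is quantified by ATP luminescence following 5 hr compound treatment.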
Experiment [5] is described as follows: qHTS assay to identify small molecule agonists of the TGF-beta/Smad signaling pathway (AID 1346859; active = well fitted activation curve with a large enough effect in the signal ratio in the repeat runs, not every such curve was filed as active; the % refers to the signal ratio; also: series mostly up to about 77 µM; % is scaled to controls: 0 for no effect and ±100 for the full control effect). The method, boiled down:
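Beta-lactamase reporter activity downstream of Smad binding elements was measured in stably transfected HEK 293T cells; compounds were incubated for 5 hr, substrate for 2 hr at room temperature.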

In experiment [6] the target is Thyrotropin-releasing hormone receptor (Homo sapiens) (UniProt P34981). Nature of the experiment: qHTS assay to identify small molecule antagonists of the thyrotropin-releasing hormone receptor (TRHR) signaling pathway (AID 1346877; active = well fitted inhibition curve with a large enough effect in the repeat runs, not every such curve was filed as active; also: series mostly up to about 51 µM; % is scaled to controls: 0 for no effect and ±100 for the full control effect). The essentials:
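TRHR-expressing HEK293 cells loaded with calcium dye for 2 h at 37 C; compounds pre-incubated 5 min at room temperature before TRH challenge at 1 nM final. Intracellular calcium fluorescence read kinetically for 3 min; 15 concentrations in triplicate.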

For experiment [7] the target is unchanged. In words: qHTS assay to identify small molecule agonists of the thyrotropin-releasing hormone receptor (TRHR) signaling pathway (AID 1346891; calls by dose curve; also: series mostly up to about 58 µM; % is scaled to controls: 0 for no effect and ±100 for the full control effect). The essentials: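 Overnight-plated (18 h, 37 °C, 5% CO2) TRHR-Hek293 cells; 2 h calcium dye at 37 °C; compound in DMSO; 3-min kinetic fluorescence read.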
Experiment [8] is described as follows: Caspase-3/7 induction in HepG2 cells by small molecules, qHTS assay (AID 1346978). Also: nearly all actives have a fitted effect of over 15% in size. Also: potency is read from the fitted curve at half-maximal effect. The method, boiled down: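 Wild-type HepG2 cells (2,000/well) were settled 5 h at 37 C, 5% CO2, then exposed to compounds in DMSO for 17 h. Caspase-3/7 activity was read by luminescence 30 min after adding Caspase-Glo 3/7 reagent at room temperature.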
The nature of experiment [9]: Caspase-3/7 induction in CHO-K1 cells by small molecules, qHTS cell viability counter screen (AID 1346979). Also: nearly all actives have a fitted effect of over 35% in size. Also: potency is read from the fitted curve at half-maximal effect. The method, boiled down:
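Multiplexed with Caspase-Glo 3/7 in CHO-K1 cells, this counter screen added CellTiter-Fluor after 16hr of compound exposure and recorded fluorescence 1hr later.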

Experiment [10] is described as follows: Caspase-3/7 induction in CHO-K1 cells by small molecules, qHTS assay (AID 1346980). Also: % is scaled to controls: 0 for no effect and ±100 for the full control effect; nearly all actives have a fitted effect of over 15% in size. The essentials: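 Wild-type cells were seeded at 1,500 per well and settled 5 hr at 37 C, 5% CO2, then exposed to DMSO-dissolved compounds for 17 hr. Caspase-Glo 3/7 reagent was added, and luminescence was read after 30min at room temperature.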
In experiment [11] the target is Nuclear receptor subfamily 1 group I member 2 (Homo sapiens) (UniProt O75469). Nature of the experiment: Human pregnane X receptor (PXR) small molecule agonists, qHTS assay (AID 1346982). Also: nearly all actives have a fitted effect of over 35% in size. Also: potency is read from the fitted curve at half-maximal effect. As to activation: % is scaled to controls: 0 for no effect and ±100 for the full control effect. The essentials:
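PXR-Luc HepG2 reporter cells (CYP3A4-driven luciferase) in 5% charcoal-stripped FBS medium, plated 5 h before compound addition, then treated 24 h at 37C. Luciferase read by ONE-Glo luminescence after 30 min at room temperature.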

Experiment [12] deals with Cytochrome P450 2D6 (Homo sapiens) (UniProt P10635). Nature of the experiment: Cytochrome P450 Family 2 Subfamily D Member 6 (CYP2D6) small molecule antagonists: luciferase reporter qHTS assay (AID 1671196). Also: potency is read from the fitted curve at half-maximal effect; nearly all actives have a fitted effect of over 50% in size. The method, boiled down: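 Cell-free P450-Glo system: CYP2D6 with proluciferin substrate was pre-incubated with compound for 10 min, then reacted with NADPH regeneration for 1 h at room temperature. Luciferin product was detected after 20 min, and data were reported as relative luminescence units.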
A general note: A reporter such as luciferase makes a cellular process visible.

The nature of experiment [13]: qHTS assay to identify small molecule antagonists of the TGF-beta/Smad signaling pathway - cell viability counter screen (AID 1346824). Also: % is scaled to controls: 0 for no effect and ±100 for the full control effect; nearly all actives have a fitted effect of over 50% in size. The essentials: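 SBE-bla HEK 293T cells were plated overnight at 37 C, then given compounds in DMSO plus TGF-beta1 (added as 0.25 ng/mL solution) for 5 hr. After the bla read, CellTiter-Glo was added to the same wells and luminescence read after 30 min at room temperature.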

Experiment [14] in a line: Human pregnane X receptor (PXR) small molecule agonists, qHTS cell viability counter screen (AID 1346977). Also: nearly all actives have a fitted effect of over 50% in size. Also: potency is read from the fitted curve at half-maximal effect. The essentials: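 After a 5hr pre-incubation, PXR-Luc HepG2 cells received compounds plus positive control in DMSO and were kept 24hr at 37C. Cell viability was quantified by fluorescence from CellTiter-Fluor added for the final hour.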
Experiment [15] in a line: Caspase-3/7 induction in HepG2 cells by small molecules, qHTS cell viability counter screen (AID 1346981). Also: nearly all actives have a fitted effect of over 30% in size. Also: potency is read from the fitted curve at half-maximal effect. The essentials: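 Wild-type HepG2 cells, 2,000/well, settled 5 hr at 37 C, 5% CO2 before compound addition. Viability read by CellTiter-Fluor fluorescence, reagent added after 16 hr compound exposure, then 1 hr at 37C, in the same wells as the caspase read.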
Experiment [16] deals with Cytochrome P450 2C19 (Homo sapiens) (UniProt P33261). Nature of the experiment: Cytochrome P450 Family 2 Subfamily C Member 19 (CYP2C19) small molecule antagonists: luciferase reporter qHTS assay (AID 1671197). Also: potency is read from the fitted curve at half-maximal effect; nearly all actives have a fitted effect of over 65% in size. The essentials:
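Compounds were tested on CYP2C19 activity via proluciferin conversion to luciferin. The 37C, 1 h reaction followed NADPH addition; detection reagent stopped it.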

The target of experiment [17] is Nuclear receptor subfamily 1 group I member 2 (Rattus norvegicus) (UniProt Q9R1A7). Nature of the experiment: Rat pregnane X receptor (rPXR) activation by small molecules, qHTS assay (AID 1346983). Also: % is scaled to controls: 0 for no effect and ±100 for the full control effect; nearly all actives have a fitted effect of over 20% in size. As to conditions: rPXR luciferase reporter cells, One-Glo luminescence, 24 h; max activation: stronger effect = higher value. The method, boiled down:
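Cell-based rPXR luciferase reporter assay, 2,000 cells per well, rested 5hr at 37 C before compound addition in DMSO, then 24 hr at 37 C. One-Glo reagent was added and luminescence read after 30 min at room temperature.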

In experiment [18] the target is Nuclear receptor subfamily 1 group I member 2 (Homo sapiens) (UniProt O75469). In words: Human pregnane X receptor (PXR) activation by small molecules, qHTS assay (AID 1346985). Also: % is scaled to controls: 0 for no effect and ±100 for the full control effect; nearly all actives have a fitted effect of over 40% in size. The essentials: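 DPX-2 cells (HepG2 co-transfected with a PXR response element and a CYP3A4-promoter luciferase construct) were seeded at 2,000 per well, rested 5 hr at 37C, then exposed to DMSO-dissolved compounds for 24 hr. Activation was read as luciferase luminescence.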

Molecules are shown by their SMILES. Several values for one entry are separate records, joined by “and”; a condition that tells them apart may be missing. Equal values may be shown once. Records with an inconclusive call do not appear. Some compounds were tested as several samples or in several runs, with calls that do not always agree. Activity calls are given as the source filed them. Unless noted, calls follow the shape of the dose curve; as a rule, active = well fitted curve in the direction sought with a large enough effect in the repeat runs; inconclusive = weak or mixed curves; inactive = no such curve, though single readings can be large; an effect the other way counts as inactive or inconclusive.

Cytochrome P450 2C19 (Homo sapiens), sequence (P33261 whole entry, looked up): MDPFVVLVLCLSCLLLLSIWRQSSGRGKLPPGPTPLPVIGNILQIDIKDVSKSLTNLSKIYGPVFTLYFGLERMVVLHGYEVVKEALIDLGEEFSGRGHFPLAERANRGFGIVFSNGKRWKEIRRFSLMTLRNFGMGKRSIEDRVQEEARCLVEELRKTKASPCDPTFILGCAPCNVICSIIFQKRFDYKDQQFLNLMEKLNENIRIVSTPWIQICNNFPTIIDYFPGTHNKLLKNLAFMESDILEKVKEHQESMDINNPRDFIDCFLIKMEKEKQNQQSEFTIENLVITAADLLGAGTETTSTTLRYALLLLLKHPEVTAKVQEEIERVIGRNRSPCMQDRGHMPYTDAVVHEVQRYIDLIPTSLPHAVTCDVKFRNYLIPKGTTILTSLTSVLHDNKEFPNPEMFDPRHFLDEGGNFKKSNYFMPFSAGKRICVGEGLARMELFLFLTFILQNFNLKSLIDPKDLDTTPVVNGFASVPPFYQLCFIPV
Cytochrome P450 2D6 (Homo sapiens), sequence (P10635 whole entry, looked up): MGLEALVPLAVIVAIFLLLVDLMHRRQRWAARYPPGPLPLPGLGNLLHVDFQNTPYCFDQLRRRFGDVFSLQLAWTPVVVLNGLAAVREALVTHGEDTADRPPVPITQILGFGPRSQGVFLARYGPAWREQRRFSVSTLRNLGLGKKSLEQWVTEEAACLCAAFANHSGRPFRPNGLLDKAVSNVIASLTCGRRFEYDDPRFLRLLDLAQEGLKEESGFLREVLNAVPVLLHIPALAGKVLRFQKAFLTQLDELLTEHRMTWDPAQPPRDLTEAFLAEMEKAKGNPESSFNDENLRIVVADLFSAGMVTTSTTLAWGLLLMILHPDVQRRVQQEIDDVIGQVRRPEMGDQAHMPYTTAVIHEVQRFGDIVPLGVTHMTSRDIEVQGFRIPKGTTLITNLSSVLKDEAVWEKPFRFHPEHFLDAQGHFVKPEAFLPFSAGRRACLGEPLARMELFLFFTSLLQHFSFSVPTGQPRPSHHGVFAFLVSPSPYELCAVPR
Progesterone receptor (Homo sapiens), sequence (P06401 whole entry, looked up): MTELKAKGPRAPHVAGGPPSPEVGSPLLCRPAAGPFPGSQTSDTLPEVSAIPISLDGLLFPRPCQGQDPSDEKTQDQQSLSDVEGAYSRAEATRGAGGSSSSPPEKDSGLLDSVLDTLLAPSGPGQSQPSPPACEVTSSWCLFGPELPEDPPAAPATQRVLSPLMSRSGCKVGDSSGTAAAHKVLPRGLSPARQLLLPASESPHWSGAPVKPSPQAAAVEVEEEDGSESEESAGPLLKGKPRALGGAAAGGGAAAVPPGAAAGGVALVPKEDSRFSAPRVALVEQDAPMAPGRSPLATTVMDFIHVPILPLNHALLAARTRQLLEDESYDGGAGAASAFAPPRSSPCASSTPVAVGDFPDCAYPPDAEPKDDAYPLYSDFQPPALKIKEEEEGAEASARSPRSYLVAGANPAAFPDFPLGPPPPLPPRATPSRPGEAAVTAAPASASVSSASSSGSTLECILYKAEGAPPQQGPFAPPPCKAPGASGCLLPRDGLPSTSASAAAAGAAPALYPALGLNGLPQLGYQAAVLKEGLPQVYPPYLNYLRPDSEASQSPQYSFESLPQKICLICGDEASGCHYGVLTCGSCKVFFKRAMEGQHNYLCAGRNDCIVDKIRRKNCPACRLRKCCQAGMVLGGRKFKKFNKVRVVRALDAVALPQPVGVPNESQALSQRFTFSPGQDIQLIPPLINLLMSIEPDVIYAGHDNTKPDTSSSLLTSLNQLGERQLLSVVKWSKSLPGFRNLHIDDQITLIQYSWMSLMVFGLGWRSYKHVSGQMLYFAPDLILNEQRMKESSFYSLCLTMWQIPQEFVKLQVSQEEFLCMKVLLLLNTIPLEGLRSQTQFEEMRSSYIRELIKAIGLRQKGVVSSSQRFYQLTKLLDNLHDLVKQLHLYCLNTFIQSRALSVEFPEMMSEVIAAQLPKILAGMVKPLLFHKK
Thyrotropin-releasing hormone receptor (Homo sapiens), sequence (P34981 whole entry, looked up): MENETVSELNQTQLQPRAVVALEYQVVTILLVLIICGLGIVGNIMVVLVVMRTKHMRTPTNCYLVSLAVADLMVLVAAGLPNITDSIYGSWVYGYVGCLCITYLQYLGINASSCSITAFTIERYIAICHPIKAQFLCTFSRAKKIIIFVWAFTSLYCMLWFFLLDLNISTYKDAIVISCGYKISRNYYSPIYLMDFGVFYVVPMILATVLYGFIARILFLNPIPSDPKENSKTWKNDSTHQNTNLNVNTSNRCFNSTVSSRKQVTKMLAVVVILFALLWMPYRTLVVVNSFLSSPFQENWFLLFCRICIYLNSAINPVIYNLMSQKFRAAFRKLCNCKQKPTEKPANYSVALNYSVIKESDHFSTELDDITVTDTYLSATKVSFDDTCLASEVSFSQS
Nuclear receptor subfamily 1 group I member 2 (Homo sapiens), sequence (O75469 whole entry, looked up): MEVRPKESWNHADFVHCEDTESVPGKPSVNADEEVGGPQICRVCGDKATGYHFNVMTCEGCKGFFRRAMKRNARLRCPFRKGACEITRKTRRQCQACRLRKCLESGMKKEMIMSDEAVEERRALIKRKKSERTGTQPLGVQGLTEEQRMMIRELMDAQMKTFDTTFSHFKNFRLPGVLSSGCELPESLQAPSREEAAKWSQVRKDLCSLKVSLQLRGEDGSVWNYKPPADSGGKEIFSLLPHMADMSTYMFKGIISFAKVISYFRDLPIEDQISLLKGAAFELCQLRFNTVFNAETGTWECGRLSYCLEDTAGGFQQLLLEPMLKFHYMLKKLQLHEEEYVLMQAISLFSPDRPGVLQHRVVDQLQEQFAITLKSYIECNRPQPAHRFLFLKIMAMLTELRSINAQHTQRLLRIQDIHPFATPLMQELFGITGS
Nuclear receptor subfamily 1 group I member 2 (Rattus norvegicus), sequence (Q9R1A7 whole entry, looked up): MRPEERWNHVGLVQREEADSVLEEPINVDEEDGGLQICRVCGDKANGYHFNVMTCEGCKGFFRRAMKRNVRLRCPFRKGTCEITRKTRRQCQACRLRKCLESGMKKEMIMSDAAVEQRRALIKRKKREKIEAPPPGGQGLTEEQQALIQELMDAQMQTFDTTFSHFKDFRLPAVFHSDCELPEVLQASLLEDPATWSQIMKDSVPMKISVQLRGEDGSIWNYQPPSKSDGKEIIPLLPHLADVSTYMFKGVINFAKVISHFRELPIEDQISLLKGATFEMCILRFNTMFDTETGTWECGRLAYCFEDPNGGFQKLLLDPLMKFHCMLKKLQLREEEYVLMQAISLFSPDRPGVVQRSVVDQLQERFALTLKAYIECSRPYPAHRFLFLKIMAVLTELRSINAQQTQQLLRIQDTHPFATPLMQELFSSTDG

As to `CCCCCCOc1ccc(O)cc1`, the Potency was 13.7 µM (active) in experiment [1], 61.1 µM (active) in [9], 48.6 µM (active) in experiment [11] and 79.6 µM (active) in experiment [12]. Besides, the Potency entry in [2], in [3], in [4], in experiment [5], in experiment [6] and in [7] was “inactive” throughout. Further, the Potency result in experiment [8] and in experiment [10] was “inactive” in each case.

For the compound `CCC1(c2cnc[nH]2)Cc2ccccc2C1`, the Potency entry in experiment [2], in experiment [3], in [13], in experiment [4], in experiment [5] and in [6] was “inactive” throughout. The Potency entry in experiment [7], in [14], in experiment [8], in [9], in [10] and in experiment [15] was “inactive” in each case. The Potency entry in experiment [11] was “inactive”. In addition, the Potency in experiment [12] is 0.977 µM (active).

As for `NC(=O)c1nc(-c2cccc(-c3cc(F)ccc3OCC(F)(F)C(F)(F)F)c2)n[nH]1`, the Potency in [1] was 34.4 µM (active); in [14] it was 54.5 µM (active); in experiment [9], 54.5 µM (active); in experiment [15], 61.1 µM (active); in experiment [11], 61.1 µM (active); in experiment [12], 79.6 µM (active). Further, in experiment [16], the Potency is 28.3 µM (active). Moreover, the Potency result in experiment [13], in experiment [4], in experiment [5], in experiment [6], in [7] and in experiment [8] was “inactive” in each case.

As to `CCCCCCCCCCCCOC(=O)c1cc(O)c(O)c(O)c1`, the Potency in [2] is 54.2 µM (active); in experiment [3], 60.9 µM (active); in experiment [4], 61.4 µM (active) and inactive; in experiment [14], 60.9 µM (active) and 61.1 µM (active); in experiment [8] it was 60.9 µM (active) and 68.6 µM (active); in experiment [9] it was 9.65 µM (active) and 7.7 µM (active). Besides, the Potency in experiment [15] is 60.9 µM (active); in experiment [11], 24.2 µM (active) and 21.7 µM (active); in experiment [12], 28.2 µM (active) and 31.7 µM (active); in experiment [16], 25.1 µM (active) and 20 µM (active). In addition, the Potency entry in [5] and in [10] was “inactive” each time.

In the case of `CCCCCCCOC(=O)c1ccc(O)cc1`, the Potency in experiment [1] is 24.4 µM (active) and 38.6 µM (active); in experiment [9], 61.2 µM (active) and 61.1 µM (active); in [11], 61.1 µM (active); in experiment [12], 71 µM (active); in [16], 7.1 µM (active) and 20 µM (active). Further, the Potency entry in experiment [13], in [4], in experiment [5], in experiment [14] and in experiment [15] was “inactive” in each case.

Turning to `CNC(=O)c1cc(Oc2ccc(NC(=O)Nc3ccc(Cl)c(C(F)(F)F)c3)cc2)ccn1`, the Potency in [1] is 11.9 µM (active); in experiment [14], 23.7 µM (active); in [9], 26.6 µM (active). The Potency entry in [4], in experiment [5], in [6], in [7], in [10] and in experiment [11] was “inactive” in each case. Besides, the Potency entry in [18] was “inactive”. The max activation in experiment [17] is -24.5% (inactive).

As to `CC(=O)Oc1ccc(C2(c3ccc(OC(C)=O)cc3)Oc3ccccc3NC2=O)cc1`, the Potency in experiment [1] was 21.1 µM (active). The Potency entry in experiment [13], in experiment [4], in experiment [5], in experiment [6], in [7] and in experiment [14] was “inactive” throughout. Moreover, the Potency result in experiment [8], in experiment [10] and in experiment [15] was “inactive” throughout.

The values above are taken from PubChem BioAssay (Tox21).
